Data: PubChem BioAssay

The compounds below were run against Dickkopf-related protein 1 (Homo sapiens) (UniProt O94907) (assay: DKK1 binders on small-molecule microarrays, primary screen, biochemical, small-molecule microarray, 635 nm fluorescence scan (AID 1106;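 further: score merges emission near 667 nm with signal to noise over three replicate slides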)). Conditions: DKK1 binding, higher = more signal.
Dickkopf-related protein 1 (Homo sapiens), sequence (O94907 whole entry, looked up): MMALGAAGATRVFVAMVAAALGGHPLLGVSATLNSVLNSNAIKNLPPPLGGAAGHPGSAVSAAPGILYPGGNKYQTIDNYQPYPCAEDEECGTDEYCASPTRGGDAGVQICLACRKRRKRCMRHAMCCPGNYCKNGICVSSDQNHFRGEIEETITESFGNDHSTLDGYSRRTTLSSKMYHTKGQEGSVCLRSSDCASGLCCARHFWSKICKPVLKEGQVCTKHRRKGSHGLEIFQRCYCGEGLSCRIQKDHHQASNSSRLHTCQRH

With `COCCOC(=O)N1C(=O)[C@@]2(c3cc(C#CC4=CCCCC4)ccc31)[C@H](c1ccccc1OCCO)N1[C@H](c3ccccc3)[C@H](c3ccccc3)OC(=O)[C@H]1[C@@H]2C(=O)Nc1nc2ccccc2s1` as the compound, how does the composite z-score read?
The composite z-score was 0.506.

How did the composite z-score turn out when `CCCNC(=O)[C@@H]1c2ccccc2C(=O)N(C(C)C)[C@H]1c1ccc(CO)cc1` was run?
Its composite z-score is -0.375.

How did the composite z-score turn out when `CCCCO[C@H]1C[C@H]2C(I)=C[C@@H]1C(=O)[C@]21CO1` was run?
The composite z-score was 0.668.

`CC(C)(C)OC(=O)CC[C@]1(C(=O)NCC(O)CO)N=C(c2ccc(OCCCO)cc2)O[C@H]1c1ccccc1` (stereo partly specified) was tested. Which composite z-score did it give?
Its composite z-score is -1.09.

Which composite z-score does the source give for `C=CC[C@]1(C(=O)O)COC(c2ccc(OCCCO)cc2)=N1` here?
The composite z-score was 0.117.

For `CN1C(=O)C2C=CC(C(O)c3ccccn3)N(N(c3ccccc3)c3ccccc3)C2C1=O` (stereo unspecified), which composite z-score is on record?
Its composite z-score is -0.0644.

With `[N-]=[N+]=NCc1ccccc1C[C@@]1(C(=O)N2CCOCC2)N=C(c2ccc(OCCCO)cc2)O[C@@H]1c1ccccc1` as the compound, how does the composite z-score read?
Its composite z-score is -0.519.

`CC(=O)NCCCC[C@@H]1NC(=O)[C@@H]2C[C@H](C(=O)NCCCC[N+](C)(C)C)[C@H](c3ccc(O)cc3)N2C1=O` was tested. Which composite z-score did it give?
Its composite z-score is 1.76.

For `C[C@H]1NC(=O)[C@@]23C(=O)N[C@@H](Cc4ccccc4)C2[C@H](C)[C@@]2(C)O[C@H]2C3/C=C/C/C=C\CNC(=O)[C@H](Cc2ccccc2)NC1=O` (stereo partly specified), which composite z-score is on record?
Its composite z-score is 0.689.

For `[N-]=[N+]=Nc1ccccc1C[C@]1(C(N)=O)N=C(c2ccc(OCCCO)cc2)O[C@H]1c1ccccc1N=[N+]=[N-]`, which composite z-score is on record?
The composite z-score was -0.442.

How did the composite z-score turn out when `O=C1O[C@@H](c2ccccc2)[C@@H](c2ccccc2)N2[C@@H](c3ccc(O)cc3)[C@]3(C(=O)Nc4ccc(C#CC5=CCCCC5)cc43)[C@@H](C(=O)NC[C@H](O)c3ccccc3)[C@H]12` was run?
Its composite z-score is 1.49.

With `CCOC(=O)C1=CC[C@@H](c2ccccc2C(F)(F)F)N(S(=O)(=O)c2ccc(C)cc2)[C@H]1c1ccc(C#N)cc1` as the compound, how does the composite z-score read?
The composite z-score was 0.35.

Which composite z-score does the source give for `O[C@@H](Cc1ccccc1)[C@@H](/C=C/C1CC1)N(CC#Cc1ccccc1)Cc1cccc(Cl)c1` here?
Its composite z-score is -1.49.

For `CN(C)CCCCNC(=O)[C@@H]1C[C@@H]2C(=O)N[C@@H](Cc3ccccc3)C(=O)N2[C@@H]1c1cccc(OCCO)c1`, which composite z-score is on record?
Its composite z-score is 1.28.

For `COc1ccc([Si](C)(C)[C@@H]2[C@@H](CC(=O)N(CCO)Cc3ccccc3)O[C@]3(C(=O)N(c4ccccc4)c4ccccc43)[C@H]2C)cc1`, which composite z-score is on record?
The composite z-score was 0.95.

With `CC=CC(O)C1C=CC2C(=O)N(c3ccccc3)C(=O)C2N1Nc1ccccc1F` (stereo unspecified) as the compound, how does the composite z-score read?
Its composite z-score is 0.0324.

How did the composite z-score turn out when `C=CC1c2cc(O)c(OC)cc2CCN1Cc1cc2c(cc1Br)OCO2` (stereo unspecified) was run?
The composite z-score was 0.565.

For `CC(C)C(CO)N1C(=O)[C@@H]2C3C(=O)OCCC/C=C\[C@H]3OC23C=CCN(C(C)(C)C)C(=O)[C@@H]13` (stereo partly specified), which composite z-score is on record?
The composite z-score was -0.268.

With `[N-]=[N+]=NCc1ccccc1C[C@@]1(C(=O)N2CCCCC2)N=C(c2ccc(OCCCO)cc2)O[C@@H]1c1ccccc1` as the compound, how does the composite z-score read?
Its composite z-score is -0.849.

Which composite z-score does the source give for `O=C1C[C@@](C(=O)NCCN2CCOCC2)(c2ccc([N+](=O)[O-])cc2)[C@@H](c2ccc(CO)cc2I)N1C1CCCCC1` here?
The composite z-score was 0.397.

For `COC(=O)c1c(CC[C@@H](CO)NC(=O)N2CCC[C@H]2Cn2cc(Cc3ccccc3)nn2)oc(C(C)=O)c1C(=O)OC`, which composite z-score is on record?
The composite z-score was 0.135.

`O=C1NC(=O)C2C1C=CC(C(O)c1cccc3ccccc13)N2Nc1ccc(Cl)cc1Cl` (stereo unspecified) was tested. Which composite z-score did it give?
The composite z-score was -1.03.

For `N#Cc1ccc(C(O)C2C=CC3C(=O)N(c4ccccc4)C(=O)C3N2Nc2ccccc2)cc1` (stereo unspecified), which composite z-score is on record?
Its composite z-score is -0.352.

`COC(=O)[C@@]1(Cc2ccc(OC)cc2)[C@H]2c3cc(C(=O)N(C)C)n(C[C@H](O)CO)c3C[C@H]2CN1C(=O)c1ccccc1` was tested. Which composite z-score did it give?
Its composite z-score is -1.18.

For `COc1cc(OC)c(C(O)C2C=CC3C(=O)N(c4ccccc4)C(=O)C3N2Nc2ccccc2)cc1Br` (stereo unspecified), which composite z-score is on record?
Its composite z-score is -0.386.

How did the composite z-score turn out when `COCCCNC(=O)[C@@]1(Cc2ccccc2N=[N+]=[N-])N=C(c2ccc(OCCCO)cc2)O[C@H]1c1ccccc1` was run?
Its composite z-score is 0.157.

How did the composite z-score turn out when `C=C(C)C1CCC(C(O)C2C=CC3C(=O)N(C)C(=O)C3N2N2CCCCC2)CC1` (stereo unspecified) was run?
The composite z-score was 0.986.

`Cc1ccc(S[C@]2(C(=O)O)CC(=O)N(C3Cc4ccccc4C3)[C@@H]2c2ccc(CO)cc2)cc1` was tested. Which composite z-score did it give?
The composite z-score was -1.69.

`O=C1C2C=CC(C(O)c3ccc(Br)cc3)N(Nc3ccccc3F)C2C(=O)N1c1ccccc1` (stereo unspecified) was tested. Which composite z-score did it give?
Its composite z-score is -0.325.

For `CC(C)(C)N1CC=CC23O[C@@H]4C=CCCOC(=O)C4[C@H]2C(=O)N(CCO)[C@@H]3C1=O` (stereo partly specified), which composite z-score is on record?
The composite z-score was -0.492.

With `C=CCNC(=O)[C@H]1[C@@H]2C(=O)O[C@@H](c3ccccc3)[C@@H](c3ccccc3)N2[C@@H](c2ccc(O)cc2)[C@]12C(=O)N(C(=O)OCCOC)c1ccccc12` as the compound, how does the composite z-score read?
Its composite z-score is 0.298.

How did the composite z-score turn out when `C[C@@H]1NC(=O)[C@@]23C(=O)N[C@@H](Cc4ccccc4)C2[C@H](C)[C@@]2(C)O[C@H]2C3/C=C/C/C=C\CNC(=O)[C@@H]2CCCN2C1=O` (stereo partly specified) was run?
Its composite z-score is 0.0077.

`COCCOC(=O)N1C(=O)[C@@]2(c3cc(C#Cc4ccc(OC)cc4)ccc31)[C@H](C(=O)Nc1nc3ccccc3s1)[C@H]1C(=O)O[C@H](c3ccccc3)[C@H](c3ccccc3)N1[C@@H]2c1ccc(O)cc1` was tested. Which composite z-score did it give?
The composite z-score was 0.875.

How did the composite z-score turn out when `CN(C)C(=O)C1N=C(c2ccc(OCCCO)cc2)N(c2ccccc2)O1` (stereo unspecified) was run?
Its composite z-score is 0.726.

How did the composite z-score turn out when `O=C(NCC(F)(F)F)[C@@H]1c2ccccc2C(=O)N(Cc2ccc(OC(F)(F)F)cc2)[C@H]1c1ccc(CO)cc1` was run?
Its composite z-score is 0.0428.

Which composite z-score does the source give for `[N-]=[N+]=Nc1ccccc1[C@H]1OC(c2ccc(OCCCO)cc2)=N[C@@]1(Cc1ccccc1)C(=O)N1CCCCC1` here?
The composite z-score was 1.18.
